Source: PubChem BioAssay (EPA / NIEHS)
Inconclusive results are not listed. The source made the active and inactive calls. Rule for the calls, unless noted: active = hit-call score of the fitted dose curve at least 0.9, where 1 is the maximum; inactive = score below 0.9.

How the values were obtained:
[1] = target: Glucocorticoid receptor (Homo sapiens) (UniProt P04150); assay: ATG_GR_TRANS: Attagene TRANS-FACTORIAL HepG2 Assay for human Glucocorticoid Receptor (GR) (AID 2282978; active = hit-call score of the fitted dose curve at least 0.9, where 1 is the maximum;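 note: activators score as hits since higher reporter transcript over DMSO is fitted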); details: HepG2 Attagene TRANS GR reporter, mRNA transcription
Outline: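 Transiently transfected HepG2 cells express chimeric NR-GAL4 proteins acting on GAL4-UAS reporter units. Compounds are applied for 24 h. mRNA induction over DMSO is measured by capillary electrophoresis.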

[2] = target: Bile acid receptor (Homo sapiens) (UniProt Q96RI1); assay: ATG_FXR_TRANS: Attagene TRANS-FACTORIAL HepG2 Assay for Farnesoid X Receptor (FXR) (AID 2282979; active = hit-call score of the fitted dose curve at least 0.9, where 1 is the maximum;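 note: hits raise reporter mRNA above DMSO so AC50 marks FXR activation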); details: HepG2 Attagene TRANS FXR-GAL4 reporter transcription
Outline: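 After 24 h chemical treatment of transfected HepG2 cells, GAL4-UAS reporter transcripts driven by an exogenous FXR-GAL4 fusion were measured by RT-PCR and capillary electrophoresis. Increases over DMSO were fitted.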

[3] = ATG_M_06_TRANS: Attagene TRANS-FACTORIAL HepG2 Assay for M06 Transcription Factor (Internal Marker) (AID 2282983; active = hit-call score of the fitted dose curve at least 0.9, where 1 is the maximum;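 note: reporter transcript level by RT-PCR then capillary electrophoresis fluorescence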); details: HepG2 Attagene TRANS M06 internal marker reporter
Outline: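 Internal-marker background readout from a multiplexed TRANS reporter system in HepG2; 24 h dosing; mRNA induction quantified by RT-PCR plus capillary electrophoresis fluorescence; DMSO as negative control and baseline.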

[4] = ATG_M_32_TRANS: Attagene TRANS-FACTORIAL HepG2 Assay for M32 Transcription Factor (Internal Marker) (AID 2282984; active = hit-call score of the fitted dose curve at least 0.9, where 1 is the maximum;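 note: transcript level of a background control reporter unit measured by RT-PCR and capillary electrophoresis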); details: HepG2 Attagene TRANS M32 internal marker reporter
Outline: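 HepG2 cells transiently transfected with GAL4-UAS reporter units, dosed for 24 hours. Reporter mRNA quantified by RT-PCR, 6-FAM labelling, HpaI digestion and capillary electrophoresis; internal-marker signal fitted upward relative to DMSO.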

[5] = target: Transcriptional activator Myb (Homo sapiens) (UniProt P10242); assay: ATG_Myb_CIS: Attagene CIS-FACTORIAL HepG2 Assay for human Myeloblastosis (Myb) Proto-Oncogene Transcription Factor (AID 2282986); details: HepG2 Attagene CIS-FACTORIAL Myb reporter transcription; actives raise or lower the signal
Outline: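 Using HepG2 liver cells bearing transiently transfected cis-promoter reporter constructs, the assay measures induction or loss of reporter mRNA after 24 hours of dosing. Detection used fluorescently labeled RT-PCR products separated by capillary electrophoresis.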

[6] = target: Nuclear respiratory factor 1 (Homo sapiens) (UniProt Q16656); assay: ATG_NRF1_CIS: Attagene CIS-FACTORIAL HepG2 Assay for human Nuclear Respiratory Factor 1 (NRF1) Orphan Gene (AID 2282987); details: HepG2 NRF1 cis-element reporter, Attagene multiplex; actives raise or lower the signal
Outline: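 Reporter mRNA induction or loss in HepG2 cells after 24 h dosing; cis-regulated reporter constructs report endogenous transcription-factor activity. Quantified by RT-PCR/capillary electrophoresis fluorescence, DMSO-referenced.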

[7] = target: Myc proto-oncogene protein (Homo sapiens) (UniProt P01106); assay: ATG_Myc_CIS: Attagene CIS-FACTORIAL HepG2 Assay for human Myelocytomatosis (Myc) Proto-Oncogene Transcription Factor (AID 2282990); details: HepG2, Attagene cis-reporter transcription factor activity; actives raise or lower the signal
Outline: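 Fluorescence intensity of reporter-specific cDNA fragments, separated by capillary electrophoresis, gives the signal. Transfected HepG2 cells carrying cis-promoter reporter constructs are incubated with compound for 24 h; DMSO serves as baseline.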

[8] = ATG_NRF2_ARE_CIS: Attagene CIS-FACTORIAL HepG2 Assay for human Nuclear Factor Erythroid 2 Related Factor 2 (NFR2) response to Antioxidant Response Elements (ARE) (AID 2282992); details: HepG2 Attagene ARE/NRF2 reporter, transcription factor activity; actives raise or lower the signal;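 for AC50: reporter mRNA level measured by RT-PCR and capillary electrophoresis fluorescence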
Outline: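 Transient MRTU transfection of HepG2; 24 h compound exposure; TriZol RNA, RT with oligo(dT), PCR, 6-FAM primer extension, HpaI cut, CE. Bidirectional fit vs DMSO.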

[9] = target: Cellular tumor antigen p53 (Homo sapiens) (UniProt P04637); assay: ATG_p53_CIS: Attagene CIS-FACTORIAL HepG2 Assay for human p53 Transcription Factor (AID 2282994); details: HepG2 p53 cis-element reporter, Attagene mRNA; actives raise or lower the signal
Outline: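 HepG2, transient MRTU transfection (cis promoter elements, endogenous TFs); 24 h dosing; RNA isolation, RT-PCR, 6-FAM primer extension, HpaI digest, CE fluorescence; bidirectional fit vs DMSO.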

[10] = BSK_3C_TissueFactor: BioMAP Diversity Plus: 3C Assay for Tissue Factor Biomarker Activity (AID 2282997); details: BioMAP 3C HUVEC, tissue factor biomarker readout; actives raise or lower the signal
Outline: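 Endothelial monolayers (human umbilical vein, primary) are dosed, incubated 24 h, and assayed for Tissue Factor by ELISA; DMSO serves as negative control for bidirectional fitting.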

[11] = BSK_3C_uPAR: BioMAP Diversity Plus: 3C Assay for Urokinase-type plasminogen activator receptor (uPAR) Biomarker Activity (AID 2282998); details: BioMAP 3C HUVEC, uPAR biomarker ELISA; actives raise or lower the signal
Outline: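 Values derive from bidirectional curve fitting relative to DMSO, which served as baseline of activity. uPAR was measured by ELISA in human umbilical vein endothelial primary cultures 24 h after compound addition.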

[12] = BSK_3C_VCAM1: BioMAP Diversity Plus: 3C Assay for Vascular cell adhesion molecule 1 (VCAM1) Biomarker Activity (AID 2282999); details: BioMAP 3C HUVEC, VCAM1 ELISA, cytokine-stimulated; actives raise or lower the signal
Outline: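 Human umbilical vein endothelial cells (3C system), biomarker read by ELISA 24 h after dosing; bidirectional fit against DMSO baseline. Cytotoxicity tracked by SRB total-protein staining in parallel cultures at biomarker time.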

[13] = BSK_4H_Eotaxin3: BioMAP Diversity Plus: 4H Assay for Eotaxin 3 Biomarker Activity (AID 2283000); details: primary human endothelial cells (HUVEC); actives raise or lower the signal
Outline: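 ELISA quantitation of CCL26 (Eotaxin-3) protein from chemically dosed human vascular endothelial cells at 24 h; increases and decreases both scored relative to DMSO-treated baseline.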

[14] = target: Nuclear receptor subfamily 4 group A member 2 (Homo sapiens) (UniProt P43354); assay: ATG_NURR1_TRANS: Attagene TRANS-FACTORIAL HepG2 Assay for human Nuclear Receptor Related Protein 1 (NURR1) (AID 2282985; active = hit-call score of the fitted dose curve at least 0.9, where 1 is the maximum); details: HepG2 Attagene TRANS reporter, mRNA readout
Outline: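 HepG2 cells transiently transfected with NURR1-Gal4 chimera and GAL4-UAS reporter units; after 24 hr compound exposure, reporter mRNA quantified by RT-PCR and capillary electrophoresis; gain of signal fitted against DMSO.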

[15] = ATG_Oct_MLP_CIS: Attagene CIS-FACTORIAL HepG2 Assay for human Octamer-Binding Transcription Factor (Oct) (AID 2282993); details: HepG2 Attagene cis-factorial Oct reporter, mRNA; actives raise or lower the signal
Outline: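 After 24 h compound exposure, transfected HepG2 cells were lysed for total RNA; reporter-specific cDNA was PCR-amplified, fluorescently labelled and sized by capillary electrophoresis. Bidirectional curve fitting used DMSO as baseline.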

[16] = target: Oxysterols receptor LXR-alpha (Homo sapiens) (UniProt Q13133); assay: ATG_LXRa_TRANS: Attagene TRANS-FACTORIAL HepG2 Assay for human Liver X Receptor alpha (LXRa) (AID 2282980; active = hit-call score of the fitted dose curve at least 0.9, where 1 is the maximum); details: HepG2 Attagene TRANS reporter, LXRa transactivation
Outline: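 In this multiplexed TRANS system, compounds act on HepG2 cells carrying GAL4-UAS reporter units and a receptor-GAL4 fusion for 24 h. Induced reporter RNA is amplified, fluorescently labelled and sized by capillary electrophoresis, with DMSO as baseline.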

[17] = target: Hepatocyte nuclear factor 4-alpha (Homo sapiens) (UniProt P41235); assay: ATG_HNF4a_TRANS: Attagene TRANS-FACTORIAL HepG2 Assay for human Hepatocyte Nuclear Factor 4 alpha (HNF4a) (AID 2282982; active = hit-call score of the fitted dose curve at least 0.9, where 1 is the maximum); details: HepG2 HNF4a transactivation reporter, mRNA readout
Outline: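 HepG2 cells transiently transfected with HNF4a-Gal4 chimera and GAL4-UAS reporter units, dosed for 24 h. Reporter mRNA measured by RT-PCR, fluorescent primer extension and capillary electrophoresis; gain-of-signal fitted relative to DMSO.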

[18] = ATG_NFI_CIS: Attagene CIS-FACTORIAL HepG2 Assay for human Nuclear Factor I (NFI) (AID 2282989); details: HepG2 cis-regulatory reporter, NFI response element transcription; actives raise or lower the signal
Outline: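 Multiplexed cis-reporter system in human HepG2 cells reports native TF activity as reporter mRNA induction 24 h post-dose. Fragments labelled with 6-FAM, HpaI-digested and resolved by capillary electrophoresis; activity fitted both directions versus DMSO.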

[19] = target: Oxysterols receptor LXR-beta (Homo sapiens) (UniProt P55055); assay: ATG_LXRb_TRANS: Attagene TRANS-FACTORIAL HepG2 Assay for human Liver X Receptor beta (LXRb) (AID 2282981; active = hit-call score of the fitted dose curve at least 0.9, where 1 is the maximum); details: HepG2 Attagene TRANS GAL4-LXRb reporter, mRNA
Outline: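 HepG2 cells transiently transfected with GAL4-UAS reporter units for chimeric NR-Gal4 proteins, dosed for 24 h. Reporter transcripts measured by RT-PCR and capillary electrophoresis; gain-of-signal fitting relative to DMSO.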

Measured: AC50

Chain of Cellular tumor antigen p53 (Homo sapiens) (P04637 whole entry, looked up): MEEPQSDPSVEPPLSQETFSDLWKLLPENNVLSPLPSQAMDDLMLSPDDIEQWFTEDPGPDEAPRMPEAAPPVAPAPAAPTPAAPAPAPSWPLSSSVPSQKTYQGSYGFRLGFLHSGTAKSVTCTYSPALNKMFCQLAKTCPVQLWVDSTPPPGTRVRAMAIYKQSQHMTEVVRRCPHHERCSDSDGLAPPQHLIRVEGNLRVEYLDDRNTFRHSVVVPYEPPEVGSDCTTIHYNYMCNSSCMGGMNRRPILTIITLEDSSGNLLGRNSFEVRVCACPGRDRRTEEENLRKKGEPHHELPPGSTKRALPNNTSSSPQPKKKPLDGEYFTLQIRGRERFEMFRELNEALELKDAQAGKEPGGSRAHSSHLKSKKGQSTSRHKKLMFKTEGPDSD
Chain of Oxysterols receptor LXR-alpha (Homo sapiens) (Q13133 whole entry, looked up, the tested form may be a part): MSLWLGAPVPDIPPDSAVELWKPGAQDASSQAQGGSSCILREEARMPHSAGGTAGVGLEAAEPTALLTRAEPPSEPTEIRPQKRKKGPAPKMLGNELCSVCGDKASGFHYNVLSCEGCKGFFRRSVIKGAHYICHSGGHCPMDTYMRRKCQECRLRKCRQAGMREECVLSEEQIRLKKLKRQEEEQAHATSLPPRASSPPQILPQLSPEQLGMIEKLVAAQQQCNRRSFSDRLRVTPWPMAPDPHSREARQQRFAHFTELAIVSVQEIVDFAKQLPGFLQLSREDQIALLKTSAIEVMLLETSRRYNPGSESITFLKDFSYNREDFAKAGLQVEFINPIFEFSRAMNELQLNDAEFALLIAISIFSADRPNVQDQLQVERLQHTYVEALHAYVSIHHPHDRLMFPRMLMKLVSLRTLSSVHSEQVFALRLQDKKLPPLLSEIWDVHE
Chain of Myc proto-oncogene protein (Homo sapiens) (P01106 whole entry, looked up, the tested form may be a part): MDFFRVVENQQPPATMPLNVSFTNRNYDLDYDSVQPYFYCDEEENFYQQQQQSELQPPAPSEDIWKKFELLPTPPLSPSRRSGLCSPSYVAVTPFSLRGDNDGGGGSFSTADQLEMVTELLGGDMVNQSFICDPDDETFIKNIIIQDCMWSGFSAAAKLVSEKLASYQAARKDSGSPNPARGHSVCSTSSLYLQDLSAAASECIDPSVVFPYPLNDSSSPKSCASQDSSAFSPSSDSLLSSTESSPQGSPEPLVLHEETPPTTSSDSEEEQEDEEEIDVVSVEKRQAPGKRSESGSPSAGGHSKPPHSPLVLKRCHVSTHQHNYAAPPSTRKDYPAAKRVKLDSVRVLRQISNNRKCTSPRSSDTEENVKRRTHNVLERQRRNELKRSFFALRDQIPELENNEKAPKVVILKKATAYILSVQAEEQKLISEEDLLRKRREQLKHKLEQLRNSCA
Chain of Nuclear receptor subfamily 4 group A member 2 (Homo sapiens) (P43354 whole entry, looked up, the tested form may be a part): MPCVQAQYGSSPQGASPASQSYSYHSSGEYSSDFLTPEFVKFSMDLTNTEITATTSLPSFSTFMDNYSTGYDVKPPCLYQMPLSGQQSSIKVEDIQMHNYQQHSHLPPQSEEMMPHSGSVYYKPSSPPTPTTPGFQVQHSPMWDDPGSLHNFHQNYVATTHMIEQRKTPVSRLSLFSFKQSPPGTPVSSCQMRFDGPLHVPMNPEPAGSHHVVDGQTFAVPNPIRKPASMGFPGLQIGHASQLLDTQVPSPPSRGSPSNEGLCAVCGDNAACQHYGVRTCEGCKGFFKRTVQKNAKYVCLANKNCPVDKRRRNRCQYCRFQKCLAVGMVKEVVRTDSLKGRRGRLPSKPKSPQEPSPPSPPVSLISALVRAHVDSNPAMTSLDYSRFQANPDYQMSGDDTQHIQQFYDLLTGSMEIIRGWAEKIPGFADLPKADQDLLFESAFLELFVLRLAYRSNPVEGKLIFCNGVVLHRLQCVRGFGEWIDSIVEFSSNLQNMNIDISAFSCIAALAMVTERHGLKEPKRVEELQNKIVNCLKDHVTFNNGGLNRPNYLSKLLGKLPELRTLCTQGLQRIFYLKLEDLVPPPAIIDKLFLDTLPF
Chain of Bile acid receptor (Homo sapiens) (Q96RI1 whole entry, looked up, the tested form may be a part): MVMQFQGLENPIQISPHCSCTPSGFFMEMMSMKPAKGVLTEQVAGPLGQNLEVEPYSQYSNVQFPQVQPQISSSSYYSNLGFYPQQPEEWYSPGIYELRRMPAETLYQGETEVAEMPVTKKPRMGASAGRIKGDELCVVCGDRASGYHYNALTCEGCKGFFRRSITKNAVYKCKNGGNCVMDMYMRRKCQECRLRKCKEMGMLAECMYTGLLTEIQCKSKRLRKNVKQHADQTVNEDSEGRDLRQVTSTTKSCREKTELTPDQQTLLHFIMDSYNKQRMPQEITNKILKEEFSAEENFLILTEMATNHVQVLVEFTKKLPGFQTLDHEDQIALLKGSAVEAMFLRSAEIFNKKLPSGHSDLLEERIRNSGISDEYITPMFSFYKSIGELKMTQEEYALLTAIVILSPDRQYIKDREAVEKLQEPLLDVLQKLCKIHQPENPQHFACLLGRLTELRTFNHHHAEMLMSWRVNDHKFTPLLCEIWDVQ
Chain of Nuclear respiratory factor 1 (Homo sapiens) (Q16656 whole entry, looked up): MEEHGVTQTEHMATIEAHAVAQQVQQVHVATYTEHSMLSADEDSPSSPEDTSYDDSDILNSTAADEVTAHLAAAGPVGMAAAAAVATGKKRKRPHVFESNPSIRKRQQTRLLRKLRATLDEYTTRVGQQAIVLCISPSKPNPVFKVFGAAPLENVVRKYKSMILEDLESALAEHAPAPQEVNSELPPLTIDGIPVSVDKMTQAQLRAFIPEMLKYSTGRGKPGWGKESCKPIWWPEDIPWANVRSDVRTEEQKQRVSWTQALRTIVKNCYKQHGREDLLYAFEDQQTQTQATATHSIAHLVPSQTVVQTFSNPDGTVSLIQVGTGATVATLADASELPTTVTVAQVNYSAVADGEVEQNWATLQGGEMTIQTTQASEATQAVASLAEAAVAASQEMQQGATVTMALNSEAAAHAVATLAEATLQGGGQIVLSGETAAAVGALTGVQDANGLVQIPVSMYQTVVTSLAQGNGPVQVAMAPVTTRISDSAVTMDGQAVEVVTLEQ
Chain of Glucocorticoid receptor (Homo sapiens) (P04150 whole entry, looked up, the tested form may be a part): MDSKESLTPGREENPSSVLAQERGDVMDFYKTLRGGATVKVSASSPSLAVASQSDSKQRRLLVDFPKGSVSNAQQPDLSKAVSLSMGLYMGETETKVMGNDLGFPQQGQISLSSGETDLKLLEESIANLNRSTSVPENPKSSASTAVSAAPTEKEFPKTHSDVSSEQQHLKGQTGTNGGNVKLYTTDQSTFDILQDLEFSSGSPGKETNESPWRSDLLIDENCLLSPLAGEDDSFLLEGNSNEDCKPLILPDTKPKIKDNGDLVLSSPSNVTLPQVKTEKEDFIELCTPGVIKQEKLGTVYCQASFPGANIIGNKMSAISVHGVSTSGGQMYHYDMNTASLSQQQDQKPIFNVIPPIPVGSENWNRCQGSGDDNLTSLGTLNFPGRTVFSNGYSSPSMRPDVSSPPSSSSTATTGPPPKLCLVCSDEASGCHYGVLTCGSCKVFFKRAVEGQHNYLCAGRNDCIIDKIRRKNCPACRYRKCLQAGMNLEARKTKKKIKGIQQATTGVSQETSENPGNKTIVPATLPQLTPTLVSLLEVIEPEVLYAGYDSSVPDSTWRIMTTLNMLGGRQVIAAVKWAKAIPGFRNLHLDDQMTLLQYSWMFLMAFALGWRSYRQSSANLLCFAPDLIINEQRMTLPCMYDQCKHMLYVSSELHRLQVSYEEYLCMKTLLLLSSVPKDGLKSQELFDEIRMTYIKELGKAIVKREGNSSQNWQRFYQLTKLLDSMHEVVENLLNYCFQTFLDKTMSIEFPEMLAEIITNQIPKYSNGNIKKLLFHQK
Chain of Oxysterols receptor LXR-beta (Homo sapiens) (P55055 whole entry, looked up, the tested form may be a part): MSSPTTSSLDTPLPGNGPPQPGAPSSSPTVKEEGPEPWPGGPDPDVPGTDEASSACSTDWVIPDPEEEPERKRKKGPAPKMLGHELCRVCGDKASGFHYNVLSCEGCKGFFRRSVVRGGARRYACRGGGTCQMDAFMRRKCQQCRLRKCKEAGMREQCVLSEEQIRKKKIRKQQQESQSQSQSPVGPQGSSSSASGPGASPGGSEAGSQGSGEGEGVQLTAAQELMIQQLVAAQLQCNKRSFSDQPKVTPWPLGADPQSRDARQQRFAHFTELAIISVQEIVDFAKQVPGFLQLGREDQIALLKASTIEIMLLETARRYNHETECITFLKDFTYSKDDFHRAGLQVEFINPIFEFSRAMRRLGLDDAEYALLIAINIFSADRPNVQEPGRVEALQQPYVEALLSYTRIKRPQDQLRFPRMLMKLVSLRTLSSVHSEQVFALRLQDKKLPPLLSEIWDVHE
Chain of Hepatocyte nuclear factor 4-alpha (Homo sapiens) (P41235 whole entry, looked up, the tested form may be a part): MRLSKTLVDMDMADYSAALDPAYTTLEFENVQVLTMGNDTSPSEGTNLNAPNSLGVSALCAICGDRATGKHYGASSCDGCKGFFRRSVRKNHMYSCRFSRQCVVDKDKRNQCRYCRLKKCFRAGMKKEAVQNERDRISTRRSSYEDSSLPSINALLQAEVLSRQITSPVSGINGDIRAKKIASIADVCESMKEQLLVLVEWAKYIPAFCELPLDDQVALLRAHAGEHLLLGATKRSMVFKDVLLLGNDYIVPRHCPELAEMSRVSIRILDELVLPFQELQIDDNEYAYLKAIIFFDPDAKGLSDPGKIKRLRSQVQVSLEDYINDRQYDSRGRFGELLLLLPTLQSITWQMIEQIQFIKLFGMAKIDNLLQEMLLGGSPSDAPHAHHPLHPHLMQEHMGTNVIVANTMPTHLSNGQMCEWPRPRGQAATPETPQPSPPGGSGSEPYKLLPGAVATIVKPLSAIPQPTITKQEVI

CCN(CC)C(=S)SSC(=S)N(CC)CC
active: [5] 162 µM | [6] 175 µM | [7] 83.7 µM | [8] 184 µM | [9] 137 µM | [10] 20 µM | [11] 20.6 µM | [12] 28.9 µM | [13] 32.3 µM
inactive: [1] | [2] | [3] | [4]

C[C@@H](Oc1ccc(CNC(=O)c2cccnc2Oc2ccc3c(c2)OCO3)c(F)c1)C(=O)O
not listed: [9] | [16] | [17] | [18] | [19]
inactive: all other assays above

OCCC(F)(F)C(F)(F)C(F)(F)C(F)(F)F
not listed: [5] | [19]
inactive: all other assays above

O=S(=O)(O)CCC(F)(F)C(F)(F)C(F)(F)C(F)(F)C(F)(F)C(F)(F)F
not listed: [5] | [18]
inactive: all other assays above
